This is part of a sample that, as a whole, favours compounds with a hit. Of some 79,000 tested, about 15% had one in any assay. Cut-off read from the data, not from the text of the source: active = growth inhibition above about 70%; inactive = the rest. Where a SMILES comes first, the peptide text is derived from it. [ ]: non-standard residue; d: D form. The star is where a group is joined. ξ: configuration not given here. ξL = CC(C)CC(N)C(=O)O; ClAc = O=C(CCl)*
Columns and labels:
[1] = NCI Yeast Anticancer Drug Screen. Data for the rad50 strain (AID 155);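 note: 0% = growth of vehicle-only cultures of the same strain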; conditions: S. cerevisiae rad50 strain growth inhibition; at 50.0 µM; hits give high values
How it was run: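 Yeast carrying a defined DNA repair defect were exposed to test compounds, and growth was compared with vehicle-treated controls to give percent inhibition.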

[2] = NCI Yeast Anticancer Drug Screen. Data for the mec2-1 strain (AID 157); conditions: S. cerevisiae mec2-1 strain, at 50.0 µM, hits give high values
How it was run: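 Cells of the genetically defined mec2-1 yeast strain are incubated with test compound. Inhibition of growth is calculated against vehicle-treated controls.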

[3] = NCI Yeast Anticancer Drug Screen. Data for the mlh1 rad18 strain (AID 175); conditions: S. cerevisiae mlh1 rad18 strain growth inhibition; at 50.0 µM; hits give high values
How it was run: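 Compound-treated yeast growth, normalised to vehicle controls. Strain bears defined DNA repair mutations.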

[4] = NCI Yeast Anticancer Drug Screen. Data for the sgs1 mgt1 strain (AID 161);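 note: 0% = growth of cultures given vehicle only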; conditions: S. cerevisiae sgs1 mgt1 strain, at 50.0 µM, hits give high values
How it was run: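 Mutant yeast exposed to compound; growth scored against vehicle-only wells.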

[5] = NCI Yeast Anticancer Drug Screen. Data for the bub3 strain (AID 167); conditions: S. cerevisiae bub3 mutant strain, at 50.0 µM, hits give high values
How it was run: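 Compounds were applied to a genetically altered yeast strain carrying a cell-cycle control defect. Growth inhibition was scored against vehicle-treated controls.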

Measured: growth inhibition

CC(C)CC(NC(=O)CCl)C(=O)NCC(=O)O (centres undefined) (ClAc-[ξL]-Gly-OH)
inactive: [1] 8.05% | [2] 9.65% | [3] -3.75%

S=C1SCN(Cc2ccccc2)CN1Cc1ccccc1
inactive: [1] -10.1% | [2] -26.1% | [3] -13.3%

O=C(/C=C(\[O-])c1ccccc1)CCCCCCC(=O)/C=C(\[O-])c1ccccc1.O=C(/C=C(\[O-])c1ccccc1)CCCCCCC(=O)/C=C(\[O-])c1ccccc1.O=C(/C=C(\[O-])c1ccccc1)CCCCCCC(=O)/C=C(\[O-])c1ccccc1.[Y+3].[Y+3]
inactive: [1] 7.3% | [2] -3.7% | [4] 8.75% | [5] 15.4% | [3] -1.85%

CC(=O)CC(=O)N1CCN(C(=O)CC(C)=O)CC1
inactive: [1] -16.9% | [2] -16.8% | [3] -23.3%

Cc1ccc2c(c1)=N/C(=N\c1nc(O)c(O)[nH]1)N=2
inactive: [1] 7.4% | [2] -15.3% | [3] -4.55%

N#C/C(=C/c1ccccc1Cl)C(N)=O
inactive: [1] -12.2% | [2] -7.05% | [3] 6.15%

CC1=NN(c2ccccc2)C(=O)/C1=C\c1ccc(N(CCC#N)CCC#N)cc1
inactive: [1] 6.85% | [2] -4.95% | [3] 21.9%

CCOc1ccc(N=c2ssc(SC)c2-c2ccccc2)cc1
inactive: [1] 3.4% | [2] -10.8% | [3] 20.5%

COC(=O)C(C)CN1CC(C)OC(C)C1 (centres undefined)
inactive: [1] -25.2% | [2] -26.2% | [3] -13.2%

CC(C)C(C(=O)c1ccccc1)c1ccccc1 (centres undefined)
inactive: [1] -0.3% | [2] -10.1% | [3] -3.55%

O=C(OCC1OC(Oc2ccccc2CO)C(O)C(O)C1O)c1ccccc1 (centres undefined)
inactive: [1] -2.1% | [2] 1.45% | [3] 0.45%

O=C1c2ccccc2C(=O)N1/N=C/c1cc(Cl)cc(Cl)c1O
inactive: [1] 0.95% | [2] -17.4% | [3] -4.95%

O=C(/C(=N/N=C\c1ccc([N+](=O)[O-])cc1)c1ccccc1)c1ccccc1
inactive: [1] -10.6% | [2] -18.4% | [3] -1.25%

COc1ccc(-c2cc(=O)c3ccc(O)cc3o2)cc1
inactive: [1] 7.55% | [2] -13.3% | [3] 38%

CN(C)/C=C/C(=O)c1ccccc1[N+](=O)[O-]
inactive: [1] 16.7% | [2] -11.4% | [3] 12.2%

Cc1c(Cl)cccc1N1C(=O)CC(Sc2ccccc2N)C1=O (centres undefined)
inactive: [1] 1.05% | [2] -13.9% | [3] 3%

CS(=O)(=O)c1ccc(NN)c([N+](=O)[O-])c1 (tested in a mixture with another compound)
inactive: [1] -25.7% | [2] -46.8% | [3] -39.1%

CCN(CC)C(C(=O)Nc1ccccc1)C(=O)Nc1ccccc1
inactive: [1] 3.7% | [2] 2.8% | [3] -4.9%

CCOC(=O)C(=Cc1c[nH]c2ccc(Br)cc12)C(=O)OCC
inactive: [1] -17.5% | [2] -22.9% | [3] -5.15%

Source: PubChem BioAssay (NCI)
